Test results as given in PubChem BioAssay (NCATS).
Results filed as inconclusive are left out. Active and inactive are the calls of the source. Calls come from the whole dose curve; as a rule, active = well fitted activation curve with a large enough effect in the signal ratio, with a control signal flat (not every such curve was filed as active); inconclusive = small, poorly fitted or top-dose-only effect, or effect the other way, or a change in a side signal; inactive = flat fitted curve, though single readings scatter; the % refers to the signal ratio.

test: qHTS Assay for Identification of Small Molecule Agonists for Hypoxia Response Element Signaling Pathway (AID 914); settings: ME-180 (cervical carcinoma) HRE-bla reporter, beta-lactamase ratio, CoCl2, 17 h; stronger effect = higher value; note: % of control where 0% means no effect
Procedure, shortened: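 A beta-lactamase reporter under hypoxia response element control in ME-180 cells served as the system. Compound titrations plus EC50 CoCl2 ran 17 h at 37 degrees Celsius; AC50 values were fitted from %Activity.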

| SMILES | activation |
| --- | --- |
| CC(C)=CCC/C(C)=C/CO/N=C1/C[C@@H](O)[C@@H](O)[C@@H]2[C@@H]3C(=O)N(c4cccc(Oc5ccccc5)c4)C(=O)[C@H]3CC[C@H]12 | 7.14% (inactive) |
| O=C1C=C[C@@H](O)[C@H]2[C@@H]3C(=O)N(C[C@@H]4CCCO4)C(=O)[C@@H]3CC[C@H]12 | -2.79% (inactive) |
| COC(=O)C/C=C\[C@@H](C)[C@H]1C=C[C@H](O)[C@@H](CO)O1 | 10.7% (inactive) |
| CC(C)[C@H](NC(=O)OC(C)(C)C)[C@@H](O)CC(=O)C(C)(C)C | 3.44% (inactive) |
| CCN1C(=O)[C@H]2[C@H]3[C@H](O)[C@H](O)C/C(=N/OCc4ccccc4)[C@@H]3CC[C@@H]2C1=O | -12.3% (inactive) |
| COC(=O)C(C(=O)OC)[C@@H]1CCCC(=O)C1 | -2.41% (inactive) |
| COC(=O)C/C=C\[C@@H](C)[C@@H]1C=C[C@H](OC(C)=O)[C@H](COC(C)=O)O1 | 1.52% (inactive) |
| CC(C)CO/N=C1/C[C@@H](O)[C@@H](O)[C@@H]2[C@@H]3C(=O)N(C4CCCCC4)C(=O)[C@H]3CC[C@@H]12 | -7.25% (inactive) |
| CC(C)=CCC/C(C)=C/CO/N=C1/C[C@@H](O)[C@@H](O)[C@@H]2[C@@H]3C(=O)N(c4cccc(Oc5ccccc5)c4)C(=O)[C@H]3CC[C@@H]12 | 6.84% (inactive) |
| O=C(N/N=C1/C[C@@H](O)[C@@H](O)[C@@H]2[C@@H]3C(=O)N(c4cccc(Oc5ccccc5)c4)C(=O)[C@H]3CC[C@H]12)OCc1ccccc1 | 9.49% (inactive) |
